Experimental findings from PubChem BioAssay AID881 (National Center for Advancing Translational Sciences (NCATS), 2007) are described below.

Hit rate of the full screen: of about 110,000 compounds, about 610 (0.55%) were called active. Where a call stands in place of a potency, no number is given. Another 3% or so got no clear call; they are omitted. For the sample, actives were picked, then their nearest neighbours and some compounds at random. Values without a mark were called inactive. Calls come from the whole dose curve; as a rule, active = well fitted inhibition curve with a large enough effect; inconclusive = small, poorly fitted or top-dose-only effect; inactive = no such curve, though single readings can be large or run the other way.
Potency is the fitted concentration of half-maximal effect.

Sequence of Polyunsaturated fatty acid lipoxygenase ALOX15B (Homo sapiens) (O15296 whole entry, looked up): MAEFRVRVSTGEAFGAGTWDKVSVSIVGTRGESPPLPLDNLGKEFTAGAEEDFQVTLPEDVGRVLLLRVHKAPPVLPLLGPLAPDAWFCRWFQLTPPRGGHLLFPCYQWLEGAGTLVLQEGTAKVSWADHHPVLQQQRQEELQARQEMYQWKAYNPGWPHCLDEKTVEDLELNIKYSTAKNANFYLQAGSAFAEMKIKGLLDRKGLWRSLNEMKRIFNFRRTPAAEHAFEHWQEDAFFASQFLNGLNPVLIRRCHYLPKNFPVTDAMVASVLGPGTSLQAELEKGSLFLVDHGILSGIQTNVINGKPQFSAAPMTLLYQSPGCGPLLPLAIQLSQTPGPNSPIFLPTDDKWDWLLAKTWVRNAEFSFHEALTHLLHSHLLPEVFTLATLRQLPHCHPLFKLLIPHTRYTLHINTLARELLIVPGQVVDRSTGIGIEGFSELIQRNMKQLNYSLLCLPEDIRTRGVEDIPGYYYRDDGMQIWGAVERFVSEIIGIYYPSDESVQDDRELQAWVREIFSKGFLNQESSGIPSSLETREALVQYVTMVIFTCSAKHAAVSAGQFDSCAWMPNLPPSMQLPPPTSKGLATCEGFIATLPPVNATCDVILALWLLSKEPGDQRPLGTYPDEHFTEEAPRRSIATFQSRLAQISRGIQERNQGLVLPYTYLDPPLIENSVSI

This experiment has as its target Polyunsaturated fatty acid lipoxygenase ALOX15B (Homo sapiens) (UniProt O15296). In words: qHTS Assay for Inhibitors of 15-hLO-2 (15-human lipoxygenase 2). Note: nearly all actives have a fitted effect of over 60% in size. Conditions: purified 15hLO-2, xylenol orange hydroperoxide absorbance; series mostly up to 57.1 µM. An excerpt: Assay Overview: NIH Molecular Libraries Screening Centers Network [MLSCN] NIH Chemical Genomics Center [NCGC] MLSCN Grant: MH081283-01A1 PI Name: Holman, T.R., University of California, Santa Cruz Human lipoxygenase 15hLO-2 is a member of the closely related lipoxygenase family of enzymes which catalyze the site-specific oxidation of arachidonic acid to various hormone precursor molecules and as such is a candidate for drug development in a variety of disease areas, such as cancer and inflammation. Inhibition of 15hLO-2 activity was screened by utilizing arachidonic acid as a substrate. The extent of hydroperoxide product formation was measured by a secondary chromogenic reaction in which xylenol orange (XO, Sigma-Aldrich, cat. number 39,818-7) reacts with the ferric ions produced from the reaction between the hydroperoxide and ferrous ions. The Fe(III)-XO complex is characterized with red-shifted absorbance at 560 nm. A purified preparation of human 15hLO-2 was supplied by Professor Ted Holman, University of California, Santa Cruz.
Assay Protocol: Buffer: 25 mM Hepes pH 7.5, 0.01% Triton X-100. Reagents/Controls: Buffer in columns 3 and 4 as negative control (no enzyme). Substrate solution: 45 uM arachidonic acid (Sigma-Aldrich, St. Louis, MO) final concentration dispensed throughout the plate. Enzyme: 50 nM 15hLO-2 final concentration in columns 1, 2, 5-48. Column 1 is neutral (100% activity). Column 2 contained pin-transferred titration of NDGA (nordihidroguaiaretic acid, Sigma-Aldrich, N 5023, top concentration 10 mM in DMSO, then 1:2 dilution in duplicate). (Dilution factor: 23 nL into 4 uL.) Chromogenic detection reagent (divalent iron/xylenol orange, Fe-XO): 200 uM xylenol orange plus 300 uM ferrous ammonium sulfate prepared freshly in 50 mM sulfuric acid. Assay Steps: Three uL of enzyme were dispensed to 1536-well Greiner black clear bottom plates. Compounds and controls (23 nL) were transferred via Kalypsys PinTool. The plates were incubated for 15 min at room temperature, and then 1 uL of substrate solution was added to start the reaction. After room temperature incubation for 90 minutes, 4 uL of Fe-XO solution was added to each well followed by a short spin (1000 rpm, 15 sec) and the plates were then incubated for 30 min. The absorbance at 405 and 573 nm were measured using ViewLux (Perkin-Elmer) High-throughput CCD imager and absorbance protocol settings. The 573-to-405 absorbance ratio was used to compute reaction progress.
In general terms: In qHTS, concentration-response curves come from the screen itself.
On to `Cc1ccnc(N2CCC(C(=O)NC3CCCCCC3)CC2)n1`, for which the activity change, negative = inhibition result is “inactive”.
Same read-out and setting: the result for `COCc1cc(=O)[nH]c2cc(NC(=O)C(F)(F)F)c(C)cc12` reads “inactive”; that for `Cc1ccc(C(=O)OC2=CC(=O)CC(C)(C)C2)cc1`, -18% [at 11.4 µM]; that for `O=c1[nH]c(-c2ccccc2)c(-c2ccccc2)[nH]1`, “inactive”.
As for `NC(=O)c1nsc(C(=O)N(CC(=O)NCc2ccc(F)cc2)Cc2ccco2)c1N`, the activity change, negative = inhibition result is “inactive”.
The same measure, in the same setting: the result for `CCC(C)N1C(=O)S/C(=C/c2ccc(Sc3nc4ccccc4[nH]3)o2)C1=O` (stereo not given) reads “inactive”.
`Cc1nnc(NC(=O)CSc2nc(C3CCCCC3)nc3ccccc23)s1`: the activity change, negative = inhibition result was “inactive”.
For `CCCNC(=O)NCc1ccc(N2CCCC2=O)cc1`, the activity change, negative = inhibition result was “inactive”.
Take `CCc1ccc(C(=O)CSc2nnc(C)c(=O)[nH]2)cc1`: the activity change, negative = inhibition entry was “inactive”.
For `Cc1cc(N/C=C\C(=O)c2ccc(Cl)c(Cl)c2)no1`, the activity change, negative = inhibition result was “inactive”.
Still for that read-out and setting: the result for `Cc1ccc(NC(=O)Cn2nc(C)c3ccccc3c2=O)c(C)c1` reads “inactive”.
Regarding `COc1cccc2c1OCC(C(=O)NCc1ccc(Cl)cc1Cl)=C2`, the activity change, negative = inhibition entry was “inactive”.
In the case of `O=C(Nc1ccccc1)c1ccccc1NC(=O)C(F)(F)F`, the activity change, negative = inhibition entry was “inactive”.
Regarding `CCOC(=O)C1C/C(=C\C(C)=O)c2cccc(C(F)(F)F)c2O1` (stereo not given), the activity change, negative = inhibition is 4.83% [at 0.0915 µM].
For the compound `CCN1CCN(C(=O)/C=C\C(=O)O)CC1`, the activity change, negative = inhibition result is “inactive”.
As for `Cc1cccc([C@H]2[C@@H]3C=CC[C@@H](C)[C@@H]3C(=O)N2Cc2ccccc2)c1`, the activity change, negative = inhibition was -6.63% [at 0.0915 µM].
Still for that read-out and setting: the result for `COc1ccc(Nc2nc(=O)[nH]nc2C)cc1` reads “inactive”; that for `O=C1OCCN1C(=O)[C@H]1[C@H](c2ccccc2)C(c2ccc(F)cc2)=NN1c1ccccc1`, -26.1% [at 0.0915 µM].
Same read-out and setting: the result for `O=C(CN1C(=O)C2C3C=CC(C3)C2C1=O)Nc1nc(-c2ccccn2)cs1` (stereo not given) reads “inactive”; that for `COc1cc(OC)c2c(-c3cccc(-c4cccc(N)c4)c3)cc(=O)oc2c1`, 3.54% [at 0.0915 µM]; that for `C=CC1(C)CC(=O)C2(O)C(C)(O1)C(OC(C)=O)C(O)C1C(C)(C)CCC(O)C12C` (stereo not given), 1.16% [at 0.0915 µM].
Same read-out and setting: the same measure for `C#C[C@]1(O)CC[C@H]2[C@@H]3CCC4=CC(=O)CC[C@@H]4[C@H]3CC[C@@]21CC`: -11.5% [at 0.0915 µM].
`Cc1ccc(NC(=S)Nc2ncccc2C)c(C)c1`: the Potency is 7.94 µM (active).
On to `CCN1C(=O)/C(=C2/Sc3ccccc3N2CCCS(=O)(=O)O)SC1=S`, for which the Potency was 15.8 µM (active).
For `CN(C)c1ccc(CNC2C3CC4CC(C3)CC2C4)cc1` (stereo not given), the activity change, negative = inhibition entry is “inactive”.
For the compound `COc1ccc(CN2CCCCC2C)cc1OC` (stereo not given), the activity change, negative = inhibition result was “inactive”.
Take `CCOC(=O)c1cnc(SC)nc1Sc1ccc(Cl)cc1Cl`: the activity change, negative = inhibition entry was “inactive”.
As for `COC(=O)c1cc(NC(=O)CC2C(=O)NCCN2C(=O)c2ccc(F)cc2)cc(C(=O)OC)c1` (stereo not given), the activity change, negative = inhibition result is “inactive”.
Regarding `CC1CCCCC1NC(=O)C1CCCN1S(=O)(=O)c1cccc2nsnc12` (stereo not given), the activity change, negative = inhibition entry is “inactive”.
On the same count and under the same terms, the result for `O=C1CCC[C@@H]2CC(N3CCCCC3)C[C@@H]3CCN1[C@H]23` (stereo not given in full) reads -0.97% [at 0.0915 µM].
`Cc1ccc(-n2c(SCC(=O)NCc3ccc4c(c3)OCO4)nnc2-c2cccnc2)c(C)c1`: the activity change, negative = inhibition result is “inactive”.
Same read-out and setting: the result for `CC(=O)CC(c1ccccc1)C1C(=O)Oc2ccccc2C1=O` (stereo not given) reads 12.2% [at 0.0915 µM]; that for `CN(C(=O)CSc1nc(C2CC2)nc2ccccc12)c1nc(-c2ccccc2)cs1`, “inactive”; that for `COc1ccc(SCc2noc(C(=O)NCC3CCCO3)c2C(=O)O)cc1` (stereo not given), “inactive”.
With `CCCCOC(=O)Nc1sc2nc(C)cc(C)c2c1-n1cccc1`, the activity change, negative = inhibition result was “inactive”.
Take `O=c1[nH]c2ccccc2n2c(-c3ccccc3)nnc12`: the Potency was 10 µM (active).
Take `CCOC(=O)c1c(NC(C)=O)sc2c(O)c(Br)ccc12`: the activity change, negative = inhibition entry is “inactive”.
Consider `CCOc1c2ccc(C(=O)NCc3ccc(OC(F)(F)F)cc3)cc2nn1C`, for which the activity change, negative = inhibition result is “inactive”.
Turning to `NNc1nnc(NN)c2ccccc12`, the activity change, negative = inhibition was 35% [at 0.0915 µM].
Still for that read-out and setting: the result for `O=S(=O)(c1ccc(Br)cc1)c1nc(-c2ccccc2)oc1NCc1cccnc1` reads “inactive”; that for `CCOn1c(SC(C)C)nc2ccccc2c1=O`, “inactive”.
Turning to `CCOC(=O)C1=C(C)c2ccccc2OC1C(=O)OCC` (stereo not given), the activity change, negative = inhibition is -11.3% [at 0.0915 µM].
Consider `Cc1ccc(S(=O)(=O)N2CCC(=O)N([C@H](COCc3ccccc3)Cc3ccccc3)CC2)cc1`, for which the activity change, negative = inhibition is 6.39% [at 0.0915 µM].
As for `COc1cnc(SCc2ccc(Cl)c(Cl)c2)nc1Cl`, the activity change, negative = inhibition result was “inactive”.
With `CSCc1cc(N(C)C)nc(SCc2ccc(Cl)cc2Cl)n1`, the activity change, negative = inhibition result is “inactive”.
Same read-out and setting: the result for `COC(=O)C1C(=O)NCC1c1ccc(OC)cc1` (stereo not given) reads “inactive”.
On the same count and under the same terms, the same measure for `O=C(COc1ccc(Br)cc1F)NC1CCN(Cc2ccccc2)CC1`: “inactive”; for `COCC(C)NC(=O)c1ccc(-n2nc(C(F)(F)F)cc2-c2cccs2)cc1` (stereo not given): “inactive”; for `COc1ccc(-c2nnc(SC(C)C#N)o2)cc1` (stereo not given): “inactive”.
Regarding `S=C(NCc1ccc(Cl)cc1)NC12CC3CC(CC(C3)C1)C2`, the Potency is 15.8 µM (active).
